Measured values as given in PubChem BioAssay AID1863 (Southern Research Specialized Biocontainment Screening …, 2009).
The campaign covered roughly 300,000 compounds. About 480 (0.16%) were called active.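 How the source made its calls: active means inhibition over 29.93%, a cutoff 3 SD above the screen mean, later confirmed by dose response; inconclusive means inhibition over 29.93% but no dose response follow-up; inactive means inhibition at most 29.93% or unconfirmed.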 These entries were drawn from the full list. Potency and affinity values are given separately.

assay: inhibitors of PhoP regulon expression, primary screen, Salmonella Typhimurium, GFP reporter (AID 1863);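 further: 0% = low Mg2+ inducing control and 100% = high Mg2+ repressing control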; settings: S. Typhimurium PhoP-regulated promoter GFP reporter, 4 h; at 50 µM; hits give high values

inhibition, inactive:
CC(=O)NC(c1ccc2ccccc2c1)c1ccc2cccnc2c1O (stereo not given) 56.5%
Cc1ccc(C(NC(=O)C(C)C)c2cc([N+](=O)[O-])c3cccnc3c2O)cc1 (stereo not given) 9.47%
COc1cccc(C(NC(C)=O)c2ccc3cccnc3c2O)c1 (stereo not given) 9.73%
CC(=O)NC(c1ccccc1)c1cc([N+](=O)[O-])c2cccnc2c1O (stereo not given) 4.87%
CCCC(=O)NC(c1cccs1)c1cc(Cl)c2cccnc2c1O (stereo not given) -5.84%
CC(C)C(=O)NC(c1cccs1)c1cc([N+](=O)[O-])c2cccnc2c1O (stereo not given) 2.63%
CC(C)C(=O)NC(c1ccccc1)c1cc([N+](=O)[O-])c2cccnc2c1O (stereo not given) -2.27%
CCCCC(=O)NC(c1cccs1)c1cc(Cl)c2cccnc2c1O (stereo not given) -0.21%
COc1cccc2cc(CC(=O)c3cc(C)ccc3C)c(=O)oc12 -3.13%
CCOc1ccc(NC(=O)CN(C)C(=O)c2ccc3nc(CC)c(CC)nc3c2)cc1OCC -9.1%
CC(C)C[C@H](NC(=O)c1nc[nH]c1C(=O)NCCCCCNC(=O)OC(C)(C)C)C(=O)OCc1ccccc1 -4.74%
Cc1ccc(S(=O)(=O)N2CCN(C(=O)CC(C)C)CC2)cc1 3.71%
Cc1ccc(NC(=O)Nc2ccon2)cc1Cl 0.2%
Clc1ccccc1CONc1ncnc2nonc12 -2.15%
CCC(C)(C)NC(=O)Cc1ccc(OC)c(OC)c1 -10.6%
O=Cc1c(F)cccc1N1CCCC1 8.32%
Cc1cccc(NC(=O)CC2(CC(=O)O)CCCC2)c1 -1.98%
Cc1ccc(C2N(c3ccc(Cl)cc3)C(=O)N3CCCN23)cc1 (stereo not given) -0.36%
O=[N+]([O-])c1cc2cccnc2c2ncccc12 -10.2%
CCOC(=O)COc1cc([N+](=O)[O-])cc2cccnc12 1.41%
CN(C)[C@@H]1C(=O)C(C(=O)NCN2CCCC2)=C(O)[C@@]2(O)C(=O)C3=C(O)c4c(O)cccc4[C@@](C)(O)C3CC12 (stereo not given in full) 1.32%
O=C1C(Oc2ccc(Cl)cc2)C(c2ccc3c(c2)OCO3)N1CC1CCCO1 (stereo not given) -1.66%
COc1ccc(-c2cc(C(F)(F)F)n3nc(C(=O)N4CCN5CCCC5C4)cc3n2)cc1OC (stereo not given) 8.34%
CN1C(=O)[C@@H]2[C@H](C1=O)[C@@H]1C(=O)Nc3ccccc3C(=O)N1[C@@H]2c1ccc(F)cc1 6.12%
CC1Cc2ccccc2N1C(=O)CSc1nnnn1-c1ccc2c(c1)OCCO2 (stereo not given) 4.49%
